# Hits are enriched below; roughly 19% of the tested compounds scored in any of these assays.
# TDP1 cell CPT: DT40-hTDP1 cell growth loss with CPT | chicken DT40 Tdp1-/-;hTDP1 cells + 20 nM CPT, ATP luminescence, 48 h | Potency, µM (series often up to 46.2 µM), inactives show at the top dose activity change, negative = growth inhibition, most hits filed as inhibitors | hit rate 12% among 420,000; further: nearly all actives have a fitted effect of over 55% in size
#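 Cell growth measured by CellTiter-Glo luminescence after a minimum 48 h, 37 C compound exposure with 20 nM CPT in Tdp1-knockout DT40 cells stably expressing hTDP1, seeded 400/well; qHTS titration format.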
# TDP1 block: inhibitors of human tyrosyl-DNA phosphodiesterase TDP1. hit rate 0.28% among 350,000. Potency, µM (titrated, usually from 130 µM), for inactives: top-dose activity change, negative = inhibition, hits mostly inhibitors. Q9NUW8. recombinant TDP1, AlphaScreen DNA substrate cleavage; further: nearly all actives have a fitted effect of over 40% in size
#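 Signal: AlphaScreen proximity between streptavidin donor and anti-FITC acceptor beads on intact substrate. Reaction: Tdp1 1 nM, substrate 15 nM final, 5 min RT after 15 min compound preincubation.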
# DT40 TDP1 no CPT: qHTS for Inhibitors of human tyrosyl-DNA phosphodiesterase 1 (TDP1): qHTS in cells in absence of CPT. DT40 Tdp1-/- hTDP1 cells, no CPT, ATP luminescence, 48 h. Potency, µM (top dose mostly 46.2 µM), inactives show top-dose activity change, negative = growth inhibition, usual class: inhibitors. hit rate 15% among 420,000; further: nearly all actives have a fitted effect of over 55% in size
#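 Luminescent ATP content (CellTiter-Glo) served as the growth readout. Knockout chicken DT40 cells expressing human TDP1 were exposed to compounds without camptothecin for a minimum 48 hr at 37 °C.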
# VP16 counter: counter-screen for ROR gamma inhibitors: Gal4-VP16 reporter; AID 2546; Potency, µM (top dose mostly 53.6 µM), without a hit: at the highest dose activity, negative = inhibition, most hits filed as inhibitors; hit rate 3.5% among 310,000; Drosophila S2 Gal4-VP16 UAS-luciferase, luminescence, 20 h;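 further: Gal4-VP16 expression switched on by copper sulfate through the metallothionein promoter; nearly all actives have a fitted effect of over 50% in size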
# RORg inh: blocks mouse ROR gamma transcriptional activity | P51450 | Drosophila S2 Gal4-RORgamma UAS-luciferase reporter, 20 h | Potency, µM (series often up to 53.6 µM), without a hit: at the highest dose activity change, negative = inhibition, actives largely listed as inhibitors | hit rate 5.4% among 310,000 | AID 2551; further: nearly all actives have a fitted effect of over 60% in size
# Target sequence (P51450 whole entry, looked up, the tested form may be a part): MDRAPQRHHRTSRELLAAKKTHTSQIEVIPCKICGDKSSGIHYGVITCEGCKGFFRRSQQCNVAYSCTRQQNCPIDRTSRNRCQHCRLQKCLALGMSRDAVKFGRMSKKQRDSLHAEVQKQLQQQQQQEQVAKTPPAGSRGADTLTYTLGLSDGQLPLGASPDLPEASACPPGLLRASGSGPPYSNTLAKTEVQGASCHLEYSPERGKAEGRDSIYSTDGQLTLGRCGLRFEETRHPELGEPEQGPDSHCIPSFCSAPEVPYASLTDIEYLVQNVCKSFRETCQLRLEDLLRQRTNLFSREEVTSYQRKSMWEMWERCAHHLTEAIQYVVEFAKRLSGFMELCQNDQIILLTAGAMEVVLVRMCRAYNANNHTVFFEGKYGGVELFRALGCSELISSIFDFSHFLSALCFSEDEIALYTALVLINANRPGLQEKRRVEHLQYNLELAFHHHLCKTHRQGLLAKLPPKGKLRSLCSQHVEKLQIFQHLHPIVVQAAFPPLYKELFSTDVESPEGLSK
#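 Stably transfected Drosophila Schneider cells are the test system, with ROR gamma fused to Gal4 and luciferase under UAS control; luminescence is read after 20 hr of 700 uM copper sulfate induction at ambient temperature.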
# The depositor's hits bear a star; ? = inconclusive; . = no result shown; [ ] = dose if it differs, or a comment. The call rests on the fitted dose curve; in most records, active means well fitted curve in the direction sought with a large enough effect; inconclusive means small, poorly fitted or top-dose-only effect, or another doubt; inactive means no such curve, though single readings can be large; an effect the other way counts as inactive or inconclusive. On the % scale 0 is the no-effect control and ±100 the full control effect; potency means the concentration at half of the fitted maximal effect.
SMILES,TDP1 cell CPT,TDP1 block,DT40 TDP1 no CPT,VP16 counter,RORg inh
C/C=C/C(=O)OCC(=O)Nc1ccc(OC)c(OC)c1,1.9%,2.7%,-8.0%,-13.9%,-8.3%
CC(C)C[C@H](NC(=O)[C@H](CC(C)C)NC(=O)[C@H](Cc1ccc(O)cc1)NC(=O)CNC(=O)[C@H](C)NC(=O)[C@H](CO)NC(=O)[C@H](CC(N)=O)NC(=O)[C@H](CC(C)C)NC(=O)[C@@H](NC(=O)[C@H](Cc1c[nH]c2ccccc12)NC(=O)CN)[C@@H](C)O)C(=O)NCC(=O)N1CCC[C@H]1C(=O)N1CCC[C@H]1C(=O)N1CCC[C@H]1C(=O)NCC(=O)N[C@@H](Cc1ccccc1)C(=O)N[C@@H](CO)C(=O)N1CCC[C@H]1C(=O)N[C@@H](Cc1ccccc1)C(=O)N[C@@H](CCCNC(=N)N)C(N)=O,.,3.0%,.,-3.9%,6.7%
O=C(c1cccc(Br)c1)N1CCN(c2ccccn2)CC1,-18.5%,.,-24.1%,.,.
COc1cc(/C=C/C(=O)c2ccc(F)cc2)cc(OC)c1OC,?,8.4%,16.4µM*,5.5%,13.9%
CCCNC(=O)c1ccc2c(c1)ncn2-c1ccccc1OC,3.3%,1.1%,?,.,28.1%[0.365 µM]
O=C(COCC(=O)Nc1cccc(C(F)(F)F)c1)Nc1cccc(C(F)(F)F)c1,?,4.7%,25.9µM*,?,22.4µM*
Cc1cccc(CNC(=O)CCCn2nc(C)c3c(C)n(-c4ccccc4)nc3c2=O)c1,-23.6%,4.8%,?,-8.2%,16.7%
Cc1nn(-c2ccccc2)c(N)c1C(c1ccccc1)c1c(C)nn(-c2ccccc2)c1N,?,6.9%,-25.7%,-2.0%,24.0%
CCOC(=O)NC1CCc2cc(OC)c(OC)c(OC)c2-c2ccc(SC)c(=O)cc21 (stereo unspecified),0.0103µM*,.,0.0164µM*,.,.
COc1ccc(S(=O)(=O)CCC(=O)Nc2c(C)cccc2C)cc1,3.1%,.,14.0%,0.5%,1.0%
CN(C(=O)Cn1cnc([N+](=O)[O-])n1)C1CCCCC1,0.9%,.,-4.5%,-12.7%,-15.9%
NC(=O)c1cc([N+](=O)[O-])c(Cl)cc1NCc1cccnc1,?,0.9%,?,.,.
CN(CC(=O)NC1CC1)S(=O)(=O)c1ccc(Br)cc1,-26.5%,0.1%,0.4%,-5.6%,9.7%
CC(O)c1nc2ccccc2n1Cc1ccccc1 (stereo unspecified),-18.1%,2.7%,4.2%,-7.1%,-18.5%
Cc1ccc([C@H]2C[C@@H](n3cc(-c4ccc(F)cc4)nn3)[C@H](O)CN2C(=O)c2cccs2)cc1,18.4µM*,.,14.6µM*,.,.
CCOCc1cc(CN2CCN(c3cccc(Cl)c3)CC2)c(O)c2ncccc12,8.2µM*,12.7%,7.31µM*,.,.
CC1CCCCC1NC(=O)NC(=O)CCl (stereo unspecified),2.91µM*,-4.5%,5.17µM*,6.31µM*,5.01µM*
CC1(C(=O)NCCc2ccccc2)Cc2c(-c3ccc4c(c3)OCO4)ccnc2O1 (stereo unspecified),?,.,2.91µM*,.,.
CC(C)C[C@H](NC(=O)c1nc[nH]c1C(=O)N1CCN(C(=O)OC(C)(C)C)CC1)C(=O)OC(C)(C)C,?,7.7%,?,?,2.82µM*
CCc1nc2nc(C)cc(Nc3cc(Cl)ccc3OC)n2n1,-23.7%,2.5%,-29.2%,.,.
Cc1ccsc1/C=N/NC(=O)c1ccc2ccccc2c1,14.6µM*,1.3%[56.1 µM],18.4µM*,5.62µM*,3.16µM*
CNC(=S)Nc1cc(S(=O)(=O)Nc2cc(Cl)ccc2Cl)ccc1N1CCCC1,-24.4%,.,?,-7.6%,-37.2%
O=C(Nc1ccc(C(=O)OCc2cc(=O)n3nc(C4CC4)sc3n2)cc1)c1cccc(Cl)c1,-1.3%,-3.8%,-3.8%,.,.
Cc1ccc(NC(=O)CN2C(=O)CC(c3ccc(F)cc3)=Nc3ccccc32)cc1F,11.6µM*,4.5%,11.6µM*,.,.
CCOc1ccc(C(=O)c2cnc3ccc(Cl)cc3c2S(=O)(=O)c2ccc(C)cc2)cc1,5.8µM*,2.0%,5.17µM*,.,.
SMILES,TDP1 cell CPT,TDP1 block,DT40 TDP1 no CPT,VP16 counter,RORg inh
CCOc1ccc(N(CC(=O)N2CC=C(c3ccccc3)CC2)S(=O)(=O)c2c(C)noc2C)cc1,?,2.9%,?,1.5%,3.3%
COc1cc(/C=C(\C#N)c2nc3ccccc3s2)cc([N+](=O)[O-])c1O,?,8.1%,16.4µM*,-6.1%,-22.8%
O=C(CC1N=C2c3ccccc3N=C(SCc3ccccc3F)N2C1=O)NCc1cccs1 (stereo unspecified),?,5.4%,18.4µM*,.,.
CCc1nnc(NC(=O)CSc2ncc(-c3ccccc3)n2CC)s1,?,6.1%,-3.1%,?,11.2µM*
CC1CCCCN1C(=O)c1ccc(S(=O)(=O)N2CCCCC2C)cc1 (stereo unspecified),-25.1%,3.0%,?,-3.7%,24.8%
O=c1c2ccsc2ncn1Cc1ccc(Cl)cc1,?,6.2%,18.4µM*,-3.3%,2.1%
CCOC(=O)N1N=C(C)CC1(O)c1ccc(Cl)cc1 (stereo unspecified),1.7%,6.0%,-0.1%,4.3%,-15.9%
Cc1ccc(C(=O)/C=C/Nc2ccc3c(c2)OCO3)cc1,-0.7%,5.9%,4.1%,-49.1%,?
CCCCCCCCCn1ccc(=N)cc1,0.231µM*,-1.4%,0.146µM*,1.58µM*,?
CC(C)(C)c1ccc(S(=O)(=O)/N=C2\C=C(NS(=O)(=O)c3ccccc3)C(=O)c3ccccc32)cc1,20.6µM*,10.9%,20.6µM*,-5.5%,2.3%
Cc1ccc(-n2cc(CN3CCN(c4ccccn4)CC3)c(-c3ccc(F)cc3)n2)cc1,4.3%,8.1%,16.4µM*,?,-31.1%
O=C(c1ccc2c(c1)N(Cc1cccc(Cl)c1)C(=O)c1ccccc1S2)N1CCOCC1,18.4µM*,7.8%,?,.,.
COc1cccc(N2CCN(CC(=O)c3c[nH]c4ccc(OC)cc34)CC2C)c1 (stereo unspecified),20.6µM*,7.2%,20.6µM*,2.9%,42.5%
CC(C)n1c(=NC(=O)c2ccco2)c(C#N)cc2c(=O)n3ccccc3cc21,?,6.7%,?,12.6%,6.0%
CCCCCCNC(=O)N[C@@H](C(=O)NCCC[C@H]1CN2C(=NC[C@@H]2Cc2ccccc2)N1CCc1cccc(OC)c1)C(C)C,4.11µM*,4.7%,4.61µM*,-1.4%,14.1%
CC(C)(C)c1ccc(/C=C2\Oc3cc(O)ccc3C2=O)cc1,20.6µM*,.,?,?,?
COc1ccc(S(=O)(=O)Nc2ccc(S(=O)(=O)N3CCCCC3)cc2)cc1C,0.2%,2.9%,-10.9%,-20.8%,?
CCOc1ccc(S(=O)(=O)NCCCN2CCOCC2)c2ccccc12,-24.8%,.,-19.5%,-5.8%,-1.3%
CCCc1cc(=O)[nH]c(Nc2cc(Cl)ccc2OC)n1,2.3%,4.9%,-12.9%,.,.
O=C(COc1ccc(Br)cc1)NC1CC1,-22.8%,3.2%,-7.6%,1.8%,11.6%
CN(C)/C=C/C(=O)c1cccc(Cl)c1,-17.7%,6.3%,-24.9%,10µM*,11.3%
CCCCOc1ccc(C(=O)NCC(=O)NCCOc2ccccc2)cc1,1.2%,.,-25.0%,.,.
COc1ccc(C2NC(=O)c3ccccc3N2)cc1OC (stereo unspecified),-20.6%,3.6%,-21.0%,2.5%,5.8%
Cc1cc(-c2nc(-c3ccncc3)no2)ccc1[N+](=O)[O-],14.6µM*,.,?,21.0%,-0.2%

# From PubChem
